What all share (assay): DAPPL (digital affinity profiling via proximity ligation, sequencing); 10 mM Tris-HCl pH 7.5, 50 mM NaCl, 1 mM DTT, 4% glycerol, room temperature, 30 min; GST-TFs on glutathione beads, 16-mer random dsDNA library, 0.1% formaldehyde crosslink after washing; high values mean tight binding
The target of one test is T1, FLI1 (Homo sapiens, UniProt Q01543 1-452).
T1 sequence: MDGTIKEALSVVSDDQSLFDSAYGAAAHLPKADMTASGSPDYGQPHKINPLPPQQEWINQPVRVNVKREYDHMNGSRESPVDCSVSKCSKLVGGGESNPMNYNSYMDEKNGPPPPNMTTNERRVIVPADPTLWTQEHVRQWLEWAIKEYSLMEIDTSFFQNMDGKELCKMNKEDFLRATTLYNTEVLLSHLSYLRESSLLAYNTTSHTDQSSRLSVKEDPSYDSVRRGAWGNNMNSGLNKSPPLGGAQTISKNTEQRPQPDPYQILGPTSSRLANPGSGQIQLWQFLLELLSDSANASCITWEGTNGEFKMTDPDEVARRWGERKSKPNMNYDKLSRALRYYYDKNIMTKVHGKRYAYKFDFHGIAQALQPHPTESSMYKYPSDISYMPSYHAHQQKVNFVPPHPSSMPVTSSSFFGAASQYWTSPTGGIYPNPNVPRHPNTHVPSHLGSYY
Conditions: protein: recombinant; tags: N-terminal GST; dsDNA, one strand shown. The gist of the method:
(§1)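 Human transcription factors were made in yeast as GST fusions, captured on glutathione beads and barcoded with DNA. With a tag-only sample included, the pool was incubated with 200 nmole of a random double-stranded 16-mer DNA library in Tris/NaCl/DTT/glycerol buffer at room temperature for 30 min, then crosslinked with 0.1% formaldehyde after washing, ligated by proximity, amplified and sequenced. For binding signal, each hexamer's read frequency for a factor is divided by its frequency for the tag-only sample.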

A further test addresses T2, ELK1 (Homo sapiens, UniProt P19419 1-428).
T2 sequence: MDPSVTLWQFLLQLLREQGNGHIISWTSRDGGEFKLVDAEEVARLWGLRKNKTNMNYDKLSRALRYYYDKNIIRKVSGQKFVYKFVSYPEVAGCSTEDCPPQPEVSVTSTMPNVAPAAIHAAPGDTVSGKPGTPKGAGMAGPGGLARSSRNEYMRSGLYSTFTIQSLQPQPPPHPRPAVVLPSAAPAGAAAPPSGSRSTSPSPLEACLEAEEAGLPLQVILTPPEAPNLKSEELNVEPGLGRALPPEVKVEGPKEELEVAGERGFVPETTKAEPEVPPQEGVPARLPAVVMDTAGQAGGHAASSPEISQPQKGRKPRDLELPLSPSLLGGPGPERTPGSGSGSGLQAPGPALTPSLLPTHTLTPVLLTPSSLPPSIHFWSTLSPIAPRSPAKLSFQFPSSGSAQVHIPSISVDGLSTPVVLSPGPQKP
Particulars: protein: recombinant; tags: N-terminal GST; dsDNA, one strand shown. The gist of the method: as §1

The target in the next test is T3, GABPA (Homo sapiens, UniProt Q06546 1-454).
T3 sequence: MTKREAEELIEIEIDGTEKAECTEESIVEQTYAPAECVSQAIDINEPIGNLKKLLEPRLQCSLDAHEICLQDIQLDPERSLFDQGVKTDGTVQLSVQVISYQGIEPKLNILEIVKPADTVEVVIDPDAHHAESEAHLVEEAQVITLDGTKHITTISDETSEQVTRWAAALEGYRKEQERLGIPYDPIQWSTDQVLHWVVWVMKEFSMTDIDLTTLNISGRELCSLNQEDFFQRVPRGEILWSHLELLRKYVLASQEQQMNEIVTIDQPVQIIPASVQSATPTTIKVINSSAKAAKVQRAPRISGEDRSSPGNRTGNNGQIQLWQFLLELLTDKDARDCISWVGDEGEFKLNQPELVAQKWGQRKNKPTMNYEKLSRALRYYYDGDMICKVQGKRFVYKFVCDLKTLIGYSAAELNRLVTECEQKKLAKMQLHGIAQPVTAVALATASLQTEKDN
Particulars: protein: recombinant; tags: N-terminal GST; dsDNA, one strand shown. The gist of the method: as §1

In a further test the target is T4, ERG (Homo sapiens, UniProt P11308 1-479).
T4 sequence: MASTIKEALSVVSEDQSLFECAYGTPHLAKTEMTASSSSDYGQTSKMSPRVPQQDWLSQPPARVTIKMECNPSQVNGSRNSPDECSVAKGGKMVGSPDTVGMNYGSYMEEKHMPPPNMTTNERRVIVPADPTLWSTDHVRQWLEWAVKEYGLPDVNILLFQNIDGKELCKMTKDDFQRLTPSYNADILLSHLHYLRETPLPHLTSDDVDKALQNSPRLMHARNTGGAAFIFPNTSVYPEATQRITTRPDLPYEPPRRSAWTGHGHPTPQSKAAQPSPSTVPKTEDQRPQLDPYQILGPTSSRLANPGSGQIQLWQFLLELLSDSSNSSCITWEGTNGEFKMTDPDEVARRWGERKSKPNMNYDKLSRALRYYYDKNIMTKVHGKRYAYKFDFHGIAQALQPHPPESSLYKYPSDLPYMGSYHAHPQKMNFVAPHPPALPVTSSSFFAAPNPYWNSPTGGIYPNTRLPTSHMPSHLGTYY
Conditions: protein: recombinant; tags: N-terminal GST; dsDNA, one strand shown. In short, it runs like this:
as §1

The target of a further test is ELF1 (Homo sapiens, UniProt P32519 1-619). Particulars: protein: recombinant; tags: N-terminal GST; dsDNA, one strand shown. In short, it runs like this: as §1
For another test, the target named is T5, EHF (Homo sapiens, UniProt Q9NZC4 1-300).
T5 sequence: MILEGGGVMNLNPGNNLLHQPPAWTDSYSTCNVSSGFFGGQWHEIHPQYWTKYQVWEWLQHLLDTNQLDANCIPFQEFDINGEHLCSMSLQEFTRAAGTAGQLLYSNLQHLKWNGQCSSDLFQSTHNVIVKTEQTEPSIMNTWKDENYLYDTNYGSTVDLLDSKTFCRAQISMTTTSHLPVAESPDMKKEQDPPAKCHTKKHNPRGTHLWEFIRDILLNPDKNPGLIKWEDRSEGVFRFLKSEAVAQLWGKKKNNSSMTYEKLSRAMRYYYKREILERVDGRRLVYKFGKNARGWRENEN
Particulars: protein: recombinant; tags: N-terminal GST; dsDNA, one strand shown. In short, it runs like this: as §1

For a further test, the target named is SPI1 (Homo sapiens, UniProt P17947 1-270). Particulars: protein: recombinant; tags: N-terminal GST; dsDNA, one strand shown. In short, it runs like this:
as §1

The target of another test is SPIB (Homo sapiens, UniProt Q01892 1-262). Conditions: protein: recombinant; tags: N-terminal GST; dsDNA, one strand shown. In short, it runs like this:
as §1

A further test addresses T6, ELK3 (Homo sapiens, UniProt P41970 1-407).
T6 sequence: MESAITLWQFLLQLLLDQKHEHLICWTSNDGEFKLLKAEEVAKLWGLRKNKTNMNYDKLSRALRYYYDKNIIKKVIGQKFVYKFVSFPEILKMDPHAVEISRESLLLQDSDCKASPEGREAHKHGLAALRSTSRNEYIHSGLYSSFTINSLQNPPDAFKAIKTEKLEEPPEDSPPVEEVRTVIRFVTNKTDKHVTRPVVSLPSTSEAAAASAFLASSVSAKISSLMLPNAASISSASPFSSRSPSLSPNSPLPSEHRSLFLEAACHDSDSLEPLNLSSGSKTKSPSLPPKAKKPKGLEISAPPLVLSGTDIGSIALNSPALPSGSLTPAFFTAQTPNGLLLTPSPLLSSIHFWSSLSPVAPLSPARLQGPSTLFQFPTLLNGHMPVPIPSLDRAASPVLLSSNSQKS
Particulars: protein: recombinant; tags: N-terminal GST; dsDNA, one strand shown. In short, it runs like this:
as §1

For a further test, the target named is T7, FEV (Homo sapiens, UniProt Q99581 1-238).
T7 sequence: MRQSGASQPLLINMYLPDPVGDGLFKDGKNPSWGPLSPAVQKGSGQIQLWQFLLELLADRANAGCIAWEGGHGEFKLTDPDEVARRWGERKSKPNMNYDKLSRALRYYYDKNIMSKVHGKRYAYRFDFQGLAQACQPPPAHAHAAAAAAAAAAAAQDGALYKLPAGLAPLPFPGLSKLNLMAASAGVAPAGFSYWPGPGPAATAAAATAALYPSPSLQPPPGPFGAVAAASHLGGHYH
Particulars: protein: recombinant; tags: N-terminal GST; dsDNA, one strand shown. In short, it runs like this: as §1

The target in the next test is ETV5 (Homo sapiens, UniProt P41161 1-510). Particulars: protein: recombinant; tags: N-terminal GST; dsDNA, one strand shown. In short, it runs like this: as §1
The next test deals with HSF1 (Homo sapiens, UniProt Q00613 1-529). Particulars: protein: recombinant; tags: N-terminal GST; chain copies: 3; dsDNA, one strand shown. In short, it runs like this: as §1
The target in another test is T8, SPIC (Homo sapiens, UniProt Q8N5J4 1-248).
T8 sequence: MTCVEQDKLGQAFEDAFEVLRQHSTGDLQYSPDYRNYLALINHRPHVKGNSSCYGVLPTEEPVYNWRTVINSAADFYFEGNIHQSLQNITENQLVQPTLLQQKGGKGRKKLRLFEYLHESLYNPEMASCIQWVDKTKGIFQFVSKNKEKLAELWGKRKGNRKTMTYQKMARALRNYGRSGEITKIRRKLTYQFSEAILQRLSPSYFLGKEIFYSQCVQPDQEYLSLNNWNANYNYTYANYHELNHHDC
Particulars: protein: recombinant; tags: N-terminal GST; dsDNA, one strand shown. In short, it runs like this:
as §1

In a further test the target is ELF4 (Homo sapiens, UniProt Q99607 1-663). Particulars: protein: recombinant; tags: N-terminal GST; dsDNA, one strand shown. In short, it runs like this:
as §1

The target in the next test is T9, ELK4 (Homo sapiens, UniProt P28324-2 1-405).
T9 sequence: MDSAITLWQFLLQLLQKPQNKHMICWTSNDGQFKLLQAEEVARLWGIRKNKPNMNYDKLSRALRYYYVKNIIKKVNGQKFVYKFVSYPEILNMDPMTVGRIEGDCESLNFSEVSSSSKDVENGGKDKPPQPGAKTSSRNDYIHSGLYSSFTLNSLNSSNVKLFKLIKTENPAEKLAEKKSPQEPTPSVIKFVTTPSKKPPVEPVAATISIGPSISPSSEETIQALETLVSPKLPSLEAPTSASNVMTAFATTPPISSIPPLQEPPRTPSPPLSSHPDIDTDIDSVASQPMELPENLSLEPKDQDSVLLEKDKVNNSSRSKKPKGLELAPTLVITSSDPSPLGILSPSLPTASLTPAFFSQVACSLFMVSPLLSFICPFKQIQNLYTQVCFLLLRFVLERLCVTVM
Conditions: protein: recombinant; tags: N-terminal GST; dsDNA, one strand shown. The gist of the method:
as §1

The target in the next test is T10, ETV2 (Homo sapiens, UniProt O00321 1-342).
T10 sequence: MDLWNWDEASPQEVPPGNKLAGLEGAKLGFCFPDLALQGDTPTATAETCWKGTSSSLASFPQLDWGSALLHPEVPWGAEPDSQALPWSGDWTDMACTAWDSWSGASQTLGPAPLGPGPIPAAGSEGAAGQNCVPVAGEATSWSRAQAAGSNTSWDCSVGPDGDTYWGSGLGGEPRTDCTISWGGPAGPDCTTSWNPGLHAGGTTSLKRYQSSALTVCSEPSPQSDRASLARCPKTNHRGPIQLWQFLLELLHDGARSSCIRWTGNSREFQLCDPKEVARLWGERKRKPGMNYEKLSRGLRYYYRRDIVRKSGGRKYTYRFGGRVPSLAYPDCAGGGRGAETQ
Conditions: protein: recombinant; tags: N-terminal GST; dsDNA, one strand shown. In short, it runs like this: as §1

Another test deals with T11, ELF3 (Homo sapiens, UniProt P78545 1-371).
T11 sequence: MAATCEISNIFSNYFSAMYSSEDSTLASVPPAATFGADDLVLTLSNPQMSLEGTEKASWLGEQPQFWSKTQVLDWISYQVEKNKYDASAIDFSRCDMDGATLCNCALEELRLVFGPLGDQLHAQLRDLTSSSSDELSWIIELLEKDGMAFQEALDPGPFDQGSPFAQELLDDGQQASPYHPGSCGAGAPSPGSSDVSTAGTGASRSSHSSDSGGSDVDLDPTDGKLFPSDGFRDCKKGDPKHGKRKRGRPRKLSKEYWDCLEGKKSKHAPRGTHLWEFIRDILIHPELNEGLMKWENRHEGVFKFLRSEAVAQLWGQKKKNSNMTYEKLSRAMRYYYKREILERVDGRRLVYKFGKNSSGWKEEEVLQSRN
Particulars: protein: recombinant; tags: N-terminal GST; dsDNA, one strand shown. In short, it runs like this:
as §1

Another test concerns the target CRX (Homo sapiens, UniProt O43186 1-299). Particulars: protein: recombinant; tags: N-terminal GST; dsDNA, one strand shown. In short, it runs like this: as §1
The target of another test is ETV1 (Homo sapiens, UniProt P50549 1-477). Conditions: protein: recombinant; tags: N-terminal GST; dsDNA, one strand shown. The gist of the method: as §1

One sequence from article PMC7862700, “An all-to-all approach to the identification of sequence-specific readers for epigenetic DNA modifications on cytosine” can be followed below.

ELF1, sequence (P32519 whole entry): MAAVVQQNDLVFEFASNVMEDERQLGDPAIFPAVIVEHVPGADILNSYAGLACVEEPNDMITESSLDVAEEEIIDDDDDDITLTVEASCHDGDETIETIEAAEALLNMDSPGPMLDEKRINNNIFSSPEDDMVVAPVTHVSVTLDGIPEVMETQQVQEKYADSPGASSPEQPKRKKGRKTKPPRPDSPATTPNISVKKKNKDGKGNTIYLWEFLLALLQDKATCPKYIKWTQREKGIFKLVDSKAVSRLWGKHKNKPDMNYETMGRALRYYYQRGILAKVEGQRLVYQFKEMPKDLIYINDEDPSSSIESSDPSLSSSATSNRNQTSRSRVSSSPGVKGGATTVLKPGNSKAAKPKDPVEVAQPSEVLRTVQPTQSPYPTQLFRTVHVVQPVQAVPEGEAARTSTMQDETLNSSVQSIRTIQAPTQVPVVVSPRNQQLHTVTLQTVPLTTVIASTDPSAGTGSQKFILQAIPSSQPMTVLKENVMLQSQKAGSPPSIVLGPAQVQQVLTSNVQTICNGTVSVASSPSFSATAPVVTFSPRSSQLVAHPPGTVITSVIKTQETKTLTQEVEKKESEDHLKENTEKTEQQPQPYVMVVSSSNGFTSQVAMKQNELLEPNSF
SPIB, sequence (Q01892 whole entry): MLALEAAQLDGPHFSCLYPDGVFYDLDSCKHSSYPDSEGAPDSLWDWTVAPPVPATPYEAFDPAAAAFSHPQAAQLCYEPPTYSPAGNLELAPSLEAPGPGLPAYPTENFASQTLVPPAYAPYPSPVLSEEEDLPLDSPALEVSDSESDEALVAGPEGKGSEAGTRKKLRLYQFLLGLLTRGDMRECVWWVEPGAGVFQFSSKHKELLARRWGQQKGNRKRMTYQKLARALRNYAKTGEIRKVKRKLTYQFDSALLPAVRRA
HSF1, sequence (Q00613 whole entry): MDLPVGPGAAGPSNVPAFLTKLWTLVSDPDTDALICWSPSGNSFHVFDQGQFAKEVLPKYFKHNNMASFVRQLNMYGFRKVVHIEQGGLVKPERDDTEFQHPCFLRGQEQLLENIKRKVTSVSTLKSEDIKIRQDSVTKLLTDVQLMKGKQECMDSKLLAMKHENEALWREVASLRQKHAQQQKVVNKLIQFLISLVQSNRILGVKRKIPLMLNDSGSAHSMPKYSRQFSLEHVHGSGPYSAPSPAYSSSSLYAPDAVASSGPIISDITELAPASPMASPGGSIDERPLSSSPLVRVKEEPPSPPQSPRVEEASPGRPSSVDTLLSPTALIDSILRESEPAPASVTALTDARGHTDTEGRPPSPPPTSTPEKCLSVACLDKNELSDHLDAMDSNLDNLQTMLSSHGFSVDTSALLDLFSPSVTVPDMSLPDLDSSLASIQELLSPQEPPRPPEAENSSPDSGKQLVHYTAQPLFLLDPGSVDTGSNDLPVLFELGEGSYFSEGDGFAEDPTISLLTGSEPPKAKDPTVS
ETV1, sequence (P50549 whole entry): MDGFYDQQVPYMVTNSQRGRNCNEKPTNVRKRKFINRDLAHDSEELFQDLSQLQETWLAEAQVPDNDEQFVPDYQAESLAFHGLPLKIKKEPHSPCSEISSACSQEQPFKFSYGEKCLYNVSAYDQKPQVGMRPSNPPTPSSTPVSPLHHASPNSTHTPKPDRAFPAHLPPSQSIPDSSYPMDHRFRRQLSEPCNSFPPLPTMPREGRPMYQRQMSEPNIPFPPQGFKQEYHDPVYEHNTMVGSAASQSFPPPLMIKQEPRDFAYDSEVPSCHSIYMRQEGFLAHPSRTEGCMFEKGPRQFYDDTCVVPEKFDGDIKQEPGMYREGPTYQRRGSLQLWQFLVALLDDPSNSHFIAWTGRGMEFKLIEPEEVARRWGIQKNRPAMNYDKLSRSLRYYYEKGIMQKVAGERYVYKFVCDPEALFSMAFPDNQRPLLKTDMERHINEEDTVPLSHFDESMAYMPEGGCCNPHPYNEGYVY
ETV5, sequence (P41161 whole entry): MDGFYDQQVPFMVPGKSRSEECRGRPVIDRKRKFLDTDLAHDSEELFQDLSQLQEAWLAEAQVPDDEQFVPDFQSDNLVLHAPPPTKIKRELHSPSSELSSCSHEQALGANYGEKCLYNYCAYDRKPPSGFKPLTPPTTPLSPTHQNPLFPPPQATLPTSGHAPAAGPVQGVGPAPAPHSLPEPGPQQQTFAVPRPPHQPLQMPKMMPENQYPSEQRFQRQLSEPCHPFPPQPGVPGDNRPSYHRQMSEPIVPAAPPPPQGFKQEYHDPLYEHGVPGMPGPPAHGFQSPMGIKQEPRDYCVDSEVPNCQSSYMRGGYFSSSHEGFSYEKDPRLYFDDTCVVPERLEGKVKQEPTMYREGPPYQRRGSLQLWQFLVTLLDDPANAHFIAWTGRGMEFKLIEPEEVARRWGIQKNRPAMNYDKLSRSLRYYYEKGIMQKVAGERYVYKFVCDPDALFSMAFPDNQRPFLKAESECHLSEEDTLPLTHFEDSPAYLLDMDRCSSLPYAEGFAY
ELF4, sequence (Q99607 whole entry): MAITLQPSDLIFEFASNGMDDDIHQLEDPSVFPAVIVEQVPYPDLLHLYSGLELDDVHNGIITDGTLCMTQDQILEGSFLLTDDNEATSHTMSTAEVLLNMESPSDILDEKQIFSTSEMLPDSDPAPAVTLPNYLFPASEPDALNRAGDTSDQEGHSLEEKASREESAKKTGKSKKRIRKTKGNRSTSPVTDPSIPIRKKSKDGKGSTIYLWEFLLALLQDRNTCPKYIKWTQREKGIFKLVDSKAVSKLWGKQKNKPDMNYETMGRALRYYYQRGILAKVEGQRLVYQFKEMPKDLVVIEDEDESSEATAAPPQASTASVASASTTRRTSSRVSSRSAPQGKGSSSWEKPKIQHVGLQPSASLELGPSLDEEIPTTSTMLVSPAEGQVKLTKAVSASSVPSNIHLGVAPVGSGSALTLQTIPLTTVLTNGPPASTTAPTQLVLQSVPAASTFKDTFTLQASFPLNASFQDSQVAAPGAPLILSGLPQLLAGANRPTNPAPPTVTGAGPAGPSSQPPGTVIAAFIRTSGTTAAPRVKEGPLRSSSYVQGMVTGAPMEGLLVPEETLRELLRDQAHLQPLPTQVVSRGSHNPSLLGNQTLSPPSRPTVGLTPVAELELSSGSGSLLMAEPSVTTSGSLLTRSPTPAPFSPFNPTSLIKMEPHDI
CRX, sequence (O43186 whole entry): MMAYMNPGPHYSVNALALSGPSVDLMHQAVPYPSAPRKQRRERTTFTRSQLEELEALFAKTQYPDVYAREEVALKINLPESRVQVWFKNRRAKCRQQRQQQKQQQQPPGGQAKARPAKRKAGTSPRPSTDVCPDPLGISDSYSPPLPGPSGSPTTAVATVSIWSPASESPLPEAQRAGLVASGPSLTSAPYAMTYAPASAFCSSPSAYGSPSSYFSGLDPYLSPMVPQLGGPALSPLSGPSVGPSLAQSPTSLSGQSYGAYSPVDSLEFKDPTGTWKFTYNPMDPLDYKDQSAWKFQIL

As to ATTACG, the binding signal is 1.22 fold enrichment (6-mer frequency, TF over GST control) with FLI1; 1.13 fold enrichment (6-mer frequency, TF over GST control) in the test with ELK1; 1.25 fold enrichment (6-mer frequency, TF over GST control) with GABPA; 1.17 fold enrichment (6-mer frequency, TF over GST control) with ERG; 1.2 fold enrichment (6-mer frequency, TF over GST control) in the test with ELF1; 1.12 fold enrichment (6-mer frequency, TF over GST control) with EHF. The binding signal is 1.23 fold enrichment (6-mer frequency, TF over GST control) in the test with SPI1; 1.18 fold enrichment (6-mer frequency, TF over GST control) with SPIB; 1.25 fold enrichment (6-mer frequency, TF over GST control) in the test with ELK3; 1.16 fold enrichment (6-mer frequency, TF over GST control) with FEV; 1.26 fold enrichment (6-mer frequency, TF over GST control) in the test with ETV5; 1.54 fold enrichment (6-mer frequency, TF over GST control) in the test with HSF1. Further, the binding signal was 1.02 fold enrichment (6-mer frequency, TF over GST control) with SPIC; 1.14 fold enrichment (6-mer frequency, TF over GST control) with ELF4; 1.28 fold enrichment (6-mer frequency, TF over GST control) in the test with ELK4; 1.17 fold enrichment (6-mer frequency, TF over GST control) with ETV2; 1.14 fold enrichment (6-mer frequency, TF over GST control) with ELF3; 2.19 fold enrichment (6-mer frequency, TF over GST control) with CRX. In addition, the binding signal with ETV1 is 1.26 fold enrichment (6-mer frequency, TF over GST control).
